Compounds with a hit are over-represented: about 1.8% of the library has one in this group of screens.
PfHsp40 yeast – compounds rescuing yeast from Plasmodium falciparum HSP40 toxicity; AID 504582; actives 0.68% (n = 340,000); growth rescue, % at 12.5 µM; S. cerevisiae expressing PfHsp40, growth rescue, ATP luminescence; in the data active = growth rescue above about 28%, passing the limit was not always enough;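 also: yeast W303a lacking pdr1 and pdr3 grown in galactose medium; growth measured after three days at 30 °C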
PriA SSB inh – K. pneumoniae PriA-SSBct interaction inhibition; AlphaScreen SSBct-PriA binding, biotinylated peptide; actives 0.6% (n = 430,000); inhibition, % at 33 µM; in the data active = inhibition mostly above about 37%, no sharp cut-off; inactive = mostly below about 20%;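 also: plate controls were negative control peptide for no effect and reference peptide for full effect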
Mtb hypoxia rep – inhibitors of hypoxia-regulated fluorescent reporter in Mycobacterium tuberculosis. M. tuberculosis hypoxia-regulated fluorescent reporter, fluorescence. fluorescence inhibition, % (concentration not given with the values). actives 0.1% (n = 300,000); in the data active = fluorescence inhibition mostly above about 23%, no sharp cut-off; inactive = mostly below about 17%
Sa ugtP lethal – growth inhibition of S. aureus ugtP deletion strain | S. aureus RN4220 ugtP deletion, OD600 growth, 16 h | growth inhibition, % (concentration not given with the values) | actives 0.54% (n = 330,000); in the data active = growth inhibition above about 68%;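 also: plate controls were untreated wells for no effect and antibiotic for full effect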
VHR inh abs – inhibitors of human VHR1 phosphatase (DUSP3) | inhibition, % at 13.3 µM | actives 0.52% (n = 290,000) | P51452 | recombinant VHR phosphatase, pNPP absorbance | AID 1654; in the data active = inhibition above about 50%
Target sequence (P51452 whole entry, looked up): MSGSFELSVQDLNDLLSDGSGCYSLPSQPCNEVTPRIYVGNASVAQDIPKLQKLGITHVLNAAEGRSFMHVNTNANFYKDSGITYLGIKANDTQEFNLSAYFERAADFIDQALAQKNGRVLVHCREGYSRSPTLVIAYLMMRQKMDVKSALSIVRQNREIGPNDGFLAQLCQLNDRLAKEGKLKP
Sa RN4220 lethal – S. aureus RN4220 growth inhibition; OD600, 16 h; inhibition, % (no concentration beside the values); actives 0.33% (n = 330,000); AID 1259311; in the data active = inhibition above about 85%;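 also: plate controls were untreated cells for no effect and reference antibiotic for full effect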
Active calls of the source: *; / = not tested or not shown.

SMILES	PfHsp40 yeast	PriA SSB inh	Mtb hypoxia rep	Sa ugtP lethal	VHR inh abs	Sa RN4220 lethal
Cc1ccc(O[C@H]2CCN(C(=O)c3ccc(Cl)s3)C2)nn1	/	-11	/	/	/	/
CCOC(=O)CCC(=O)Nc1ccn2nccc2c1	/	-54	/	/	/	/
COC(=O)[C@H](Cc1ccccc1)NC(=O)N1Cc2ccccc2C[C@H]1C(=O)OC	-1	-17	-15	-6	18	2
Clc1ccc(C(Cn2ccnc2)OCc2c(Cl)cccc2Cl)c(Cl)c1 (configuration not stated)	103*	9	24	94*	/	72
CN1C(=CC(=O)Nc2cccnc2)c2ccccc2CC1(C)C	/	/	2	9	/	10
CCn1cccc(-c2nnc(SCC(=O)Nc3nccs3)n2C)c1=O	/	-3	/	/	/	/
CC(=O)O[C@H]1CC[C@@]2(C)C(=CC[C@@H]3[C@@H]2CC[C@]2(C)C(=O)CC[C@@H]32)C1	4	-12	/	/	/	/
COc1ccc(C(=O)/C=C2/C(=O)Nc3ccccc32)cc1	2	-5	5	99*	15	97*
CCS(=O)(=O)c1cccc(C(=O)Nc2nc3ccc(S(=O)(=O)N(C)C)cc3s2)c1	/	-17	/	/	/	/
NC(=O)C(=NOC(=O)c1ccco1)c1nc(-c2ccc(Br)cc2)cs1	/	-16	3	93*	/	-3
CC(=O)NC(c1cccs1)c1cc(Cl)c2ccccc2c1O (configuration not stated)	-1	-1	10	15	/	45
Nc1ccc(N=Nc2ccccc2O)c(N)c1	/	68*	14	-3	/	-3
COc1ccc(-c2c[n+](CC(=O)c3ccc(Cl)cc3)c3n2CCCCC3)cc1	/	7	/	/	/	/
Cc1c(C(=O)NCCn2nc(-c3ccccn3)n(C)c2=O)cnn1-c1ccccc1	/	2	/	/	/	/
CCCn1c(=O)c(C(=O)Nc2cnccn2)c(O)c2ccccc21	/	/	/	/	36	/
Cn1nc(CNC(=O)c2ccccc2C(F)(F)F)cc1-c1ccncc1	/	-17	/	/	/	/
CCCN(CCC)C(=O)Cc1csc2nc(-c3ccccc3)cn12	/	-16	/	/	/	/
Cc1cccc(-c2ccc(C=Nc3c(C)n(C)n(-c4ccccc4)c3=O)o2)c1	0	50*	/	1	21	1
CCCc1ccc(Oc2cc(N3CCOCC3)nc(-c3ccccc3)n2)cc1	1	-11	5	89*	/	-12
O=C(CSc1nccn1-c1ccc([N+](=O)[O-])cc1)NCc1ccco1	/	-3	/	/	/	/
CCOc1ccc(S(=O)(=O)Nc2cc(N3CCN(c4ccccc4)CC3)ncn2)cc1	/	-2	/	/	/	/
O=C(Nc1nc(-c2ccccn2)cs1)c1ccccc1F	/	94*	/	/	/	/
c1ccc(-c2csc(Nc3cccnc3)n2)nc1	0	71*	6	14	14	1
Cn1c(CC(=O)Nc2ccc(Cl)c(Cl)c2)n[nH]c1=S	0	3	4	2	-4	4
CSc1nccc(-c2nn(-c3ccc(C)cc3)ccc2=O)n1	1	77*	/	1	-6	4
SMILES	PfHsp40 yeast	PriA SSB inh	Mtb hypoxia rep	Sa ugtP lethal	VHR inh abs	Sa RN4220 lethal
O=C(Nc1c(C(=O)NCC2CC2)[nH]c2ccccc12)c1ccc(Cl)cc1	/	0	/	/	/	/
COc1ccc(-n2c(SCc3ccc([N+](=O)[O-])cc3)nnc2-c2ccccc2)cc1	4	-5	/	36	13	5
COCCn1c(SCCN2CCOCC2)nc2c1c(=O)[nH]c(=O)n2C	0	-19	3	2	58*	3
O=C(Nc1nccs1)c1ccc(S(=O)(=O)N(Cc2ccco2)C2CC2)o1	/	6	/	/	/	/
COC(=O)c1ccccc1NC(=O)CSc1cc(-c2ccncc2)nc(C)n1	/	-6	/	/	/	/
CCCCN(CCCC)C(=O)c1cn(CC)c2cc(N3CCN(C)CC3)c(F)cc2c1=O	1	-2	5	97*	24	93*
CC(c1ccon1)N(C)Cc1cn(C)nc1-c1cccc(Cl)c1 (configuration not stated)	79*	-10	4	4	-1	3
O=C(c1ccccc1Cl)N1CC(Oc2nc3ccccc3s2)C1	/	1	/	/	/	/
CCc1cc(=O)[nH]c(-n2nc(C)cc2N)n1	/	93*	/	/	/	/
COc1cc(NC(=O)c2ccccc2Cl)c2ncccc2c1	1	-71	11	-3	16	-6
Cc1ccc(-c2nnc(NC(=O)c3ccc([N+](=O)[O-])o3)o2)c(C)c1	6	-2	/	92*	/	-3
COc1ccccc1-c1ccc(=O)n(CC#N)n1	/	2	/	/	/	/
O=C(NC1CC2CCCC(C1)N2Cc1ccccc1)c1cccc(F)c1 (configuration not stated)	0	-21	-2	10	56*	2
COCCNC(=O)Nc1cc(OC)cc2cccnc12	/	53*	/	/	/	/
O=C(NCCN1CCCCC1)Nc1cccc(F)c1	0	9	9	2	57*	4
O=C(CSc1ncccn1)N1CCc2ccccc21	/	1	/	/	/	/
COc1ccccc1OCC(=O)N1CCC(Oc2ncccc2Cl)CC1	/	6	/	/	/	/
COc1cnc(-c2ccccn2)nc1Oc1ccc(Cl)c2ccccc12	-1	0	11	4	2	-3
Cc1ccc(-c2cc(-c3ccccc3)cc(-c3ccccc3)[n+]2-c2ccccc2)cc1	1	11	/	98*	/	94*
O=C(NCC(c1ccc2c(c1)OCO2)N1CCN(c2ccccc2F)CC1)c1ccc([N+](=O)[O-])cc1 (configuration not stated)	/	-8	/	/	/	/
Cc1ccc(-c2cc(C(=O)N3CCC(NC(=O)c4ccc5c(c4)OCO5)CC3)[nH]n2)c(C)c1	/	-4	/	/	/	/
Cn1ccc(C(=O)Nc2cccc(-c3nc4ccccc4o3)c2)n1	/	1	/	/	/	/
CCOC(=O)c1sc(NC(=O)c2cc(-c3ccccc3)nc3ccccc23)cc1C	/	-17	/	/	/	/
O=C(NN=Cc1ccco1)C(O)c1ccccc1 (configuration not stated)	/	/	7	15	/	3
N#C/C(=C\c1ccccc1)C(=O)NC1CC1	0	-3	10	0	53*	2
SMILES	PfHsp40 yeast	PriA SSB inh	Mtb hypoxia rep	Sa ugtP lethal	VHR inh abs	Sa RN4220 lethal
Cc1cc(NC(=O)Cc2cccs2)n(-c2nc3ccccc3s2)n1	/	-3	/	/	/	/
CC=CC(=O)Nc1cccc(C2=NOC3(C2)CC(C(N)=O)N(C(=O)c2cc([N+](=O)[O-])cc([N+](=O)[O-])c2)C3)c1 (configuration not stated)	/	/	40*	1	/	1
CCCc1ccc2oc(C(=O)NCCc3cnn(C)c3)c(C)c2c1	3	-5	16	13	22	11
NC(=O)c1ccsc1NC(=O)CS(=O)(=O)c1ccc(Cl)cc1	0	-1	-4	4	56*	2
N#CCSc1nc(-c2ccccc2)cs1	36*	-14	/	-13	20	7
COc1ccc(NS(=O)(=O)c2ccc3c(c2)Cc2ccccc2-3)cn1	28*	5	7	-15	-7	4
Cc1c(Cl)sn(-c2ccc(Cl)cc2)c1=O	23	-22	/	101*	2	101*
Cc1ccccc1NC(=O)CCS(=O)(=O)c1ccc(Br)cc1	-2	0	-4	8	-20	3
COc1ccc(-c2cc(-c3ccccc3)n[nH]2)c(O)c1	80*	-3	-18	-14	15	-5
